Screens from PubChem BioAssay.
Most compounds without a hit are left out; they make up all but 21% or so of the library.
Pf growth 48h: Primary qHTS for delayed death inhibitors of the malarial parasite plastid, 48 hour incubation; P. falciparum luciferase growth in erythrocytes, 48 h; 310,000 tested, 5.9% active; Potency, µM (top dose mostly 28.7 µM), for the others: top-dose activity change, negative = inhibition, most hits filed as inhibitors; AID 504832, 2011; note: potency is the fitted concentration of half-maximal effect; % is set by controls: 0 for no effect and ±100 for the full control effect
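A one-generation exposure of luciferase-tagged malaria parasites in RPMI 1640/Albumax erythrocyte culture, 37 C and 5% CO2. Inhibition is inferred from decreased luminescence after adding detection reagent.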
Shiga toxin inh: A qHTS for Small Molecule Inhibitors of Shiga Toxin | Vero cells, Shiga toxin protein synthesis inhibition reporter | inhibition, % at 38.7 µM | 290,000 tested, 9.2% active | AID 2315, 2010; in the data active = inhibition mostly above about 28%, no sharp cut-off; inactive = mostly below about 43%; note: 0% is about no effect
HCMV antiviral: qHTS Assay for inhibitors of the human cytomegalovirus (HCMV) | AID 1259415, 2018 | activity change, negative = inhibition, % at 57.5 µM | 410,000 tested, 4.5% active | HFF cells, HCMV-luciferase reporter, 72 h; stronger effect = lower value; in the data active = activity change below about -60%; inconclusive = no clear call, values can overlap the other calls; inactive = above about -39%; note: % is set by controls: 0 for no effect and ±100 for the full control effect
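Screen run at 2 compound doses on HFFs infected with reporter HCMV, MOI 1 PFU/cell. Luciferase activity from cell lysates at 72 h post infection gave inhibition relative to buffer-only and Salinomycin wells.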
HCV inhibitor: qHTS Assay for Inhibitors of Hepatitis C Virus (HCV); Huh7.5.1 HCVcc-Cre infection, luciferase reporter, 44 h; Potency, µM (top dose mostly 41.8 µM), without a hit: at the highest dose activity change, negative = inhibition, hits mostly inhibitors; 340,000 tested, 3.4% active; AID 651820, 2012; note: potency is the fitted concentration of half-maximal effect; % is set by controls: 0 for no effect and ±100 for the full control effect
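Reporter virus HCVcc-Cre (~0.5 moi) infects cells exposed to compound; seeding density 1,000 cells/well with 4 h settling beforehand. Luminescence, 15 sec read, taken 44 h post-infection following a 15 min RT substrate incubation.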
CHX counter: Cycloheximide Counterscreen for Small Molecule Inhibitors of Shiga Toxin; cell reporter, cycloheximide protein synthesis inhibition counterscreen; max response, %; 300,000 tested, 12% active; in the data active = max response mostly above about 13%, no sharp cut-off; inactive = mostly below about 14%; note: read at 38.3 µM for the half of the compounds with a filed dose; 0% is about no effect
Pf growth 96h: Primary qHTS for delayed death inhibitors of the malarial parasite plastid, 96 hour incubation; P. falciparum luciferase reporter growth, 96 h; Potency, µM (series often up to 28.7 µM), for the others: top-dose activity change, negative = inhibition, usual class: inhibitors; 320,000 tested, 6.9% active; AID 504834, 2011; note: potency is the fitted concentration of half-maximal effect; % is set by controls: 0 for no effect and ±100 for the full control effect
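96 h incubation, 37 C, 5% CO2, of luciferase-reporter P. falciparum-infected RBCs (2% hematocrit, 0.05% parasitemia final) with test compounds; endpoint luminescence.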
Numbers without * were called inactive; i = inactive; ? = inconclusive; . = no result shown; [ ] = another dose, or the depositor's remark. Unless noted, calls come from the whole dose curve; as a rule, active = well fitted inhibition curve with a large enough effect; inconclusive = small, poorly fitted or top-dose-only effect, or another doubt; inactive = no such curve, though single readings can be large or run the other way.

SMILES | Pf growth 48h | Shiga toxin inh | HCMV antiviral | HCV inhibitor | CHX counter | Pf growth 96h
Cc1noc(NS(=O)(=O)c2ccc(NC(=O)C(F)(F)C(F)(F)C(F)(F)F)cc2)c1C | . | . | 4 | -10% | . | .
O=C(CSc1nc2ccccc2s1)Nc1ncccn1 | 40% | 13 | 63 | 9% | 40* | 137%
CCCCc1nc2cc(C(=O)NC3CCOC(C)(C)C3)ccc2o1 (stereo not drawn) | 6% | -1 | 34 | -4% | 9 | ?
Cc1cccc(N2CCN(C(c3ccccc3)c3nnc(-c4ccccc4F)o3)CC2)c1C (stereo not drawn) | . | . | -10 | . | . | .
Cn1c(=O)c([N+](=O)[O-])c(NCc2ccccc2)c2ccccc21 | 0% | 2 | 16 | 3% | -1 | 8.3µM*
COc1ccc(/C=N/NC(=O)c2[nH]c3ccc(C)cc3c2-c2ccccc2)c(C(=O)O)c1OC | 12% | 2 | -18 | -11% | 0 | 11%
O=C(CSc1nc2ccsc2c(=O)n1Cc1ccccc1F)NCc1ccccc1 | . | . | 8 | . | . | .
Clc1ccc(-c2c[n+](Cc3cccc(Cl)c3)c3n2CCC3)cc1 | 1.9µM* | -6 | -94* | -5% | -2 | 0.26µM*
CCCc1cc(=O)oc2c3c(ccc12)OCN(Cc1ccc(OC)cc1)C3 | . | -4 | -29 | . | -2 | .
Cc1ccc(-c2nn3c(C)nnc3s2)cc1N | 50% | 48 | 112 | -5% | 16* | .
CCCCN(CC)C(=O)Cn1c(=O)n(-c2ccc(OCC)cc2)c(=O)c2c3c(sc21)CCC3 | . | . | -6 | . | . | .
O=C(c1ccc(-c2cccc(Cl)c2Cl)o1)N1CCOCC1 | 75% | 133* | 19 | -20% | 37* | -29%[5.75 µM]
CCc1sc(NC(=O)C(C)C)nc1-c1ccccc1 | -13% | -7 | -78* | -6% | 2 | 0%
CCCCOc1ccccc1NC(=O)c1scc2c1OCCO2 | ? | -14 | -28 | 13µM* | -3 | ?
Cc1ccc(/C=C/C(=O)OC(C)C(=O)Nc2ncc(Cl)cc2Cl)o1 (stereo not drawn) | 14% | -5 | -98* | -4% | -2 | 24%
Cc1oc2cc(O)ccc2c(=O)c1-c1cnn(-c2ccccc2)c1 | 1% | 16 | 17 | -27% | 14 | 1%
Cc1ccc(S(=O)(=O)c2nnn3c2nc(NC(C)C)c2cc(Cl)ccc23)cc1C | . | . | 0 | . | . | .
Cc1nn(Cc2ccc(Cl)cc2)c(C)c1NC(=O)c1noc2c1CCCCC2 | ? | -15 | -38 | ? | 4 | 171%
Cc1ccccc1OCC(O)Cn1c(NCc2ccco2)nc2c1c(=O)n(C)c(=O)n2C (stereo not drawn) | 15µM* | -6 | 0 | ? | -2 | ?
COCCC(=O)N1CCCC(C(=O)c2ccc(Oc3ccccc3)cc2)C1 (stereo not drawn) | -6% | -17 | -31 | -14% | 14 | ?
C/C(CC(=O)Nc1cccc(Cl)c1Cl)=N\NC(=O)C(=O)N1CCCC1 | 35% | 21 | 27 | 2% | 8 | 19%
CC(=O)C1CCC2(O)C3CCC4=CC(=O)CCC4(C)C3CCC12C (stereo not drawn) | . | . | -6 | 1% | . | .
CC1CCC/C(=N\NC(=O)c2ccncc2)C1 (stereo not drawn) | 11% | 28 | 37 | 17% | -1 | 18%
N#CC1=C(N)NC(SCC(=O)c2ccc(Br)cc2)=C(C#N)C12CCCCC2 | ? | 14 | ? | ? | -4 | 15µM*
CN(C(=O)COC(=O)CCc1c[nH]c2ccccc12)C(c1ccccc1)c1ccccc1 | 12µM* | 8 | 14 | 13% | 10 | 10µM*
SMILES | Pf growth 48h | Shiga toxin inh | HCMV antiviral | HCV inhibitor | CHX counter | Pf growth 96h
Cc1cc(C)c2c(c1)/C(=C/C(=O)c1ccc(Br)s1)C(=O)N2 | . | -17 | -103* | 11µM* | -2 | ?
Cc1ccc(C(=O)N2CCCC(C(=O)c3ccc(Cl)cc3C)C2)cn1 (stereo not drawn) | 6% | 15 | -15 | -8% | 6 | ?
CCC(C(=O)Nc1ccc2c(c1)OCCO2)n1nnc2ccccc2c1=O (stereo not drawn) | 124% | 66* | 62 | -26% | 59* | 126%
CCCN(CCC)S(=O)(=O)c1ccc(C(=O)N2CCC(=O)c3ccccc32)cc1 | ? | 12 | -60* | -12% | -6 | -8%
CC(C)N1CCC(N2CCN(C/C=C/c3ccc(F)cc3)CC2CCO)CC1 (stereo not drawn) | ? | 8 | 12 | 10µM* | -1 | 15%
O=C(c1ccc(-n2cccn2)cc1)N1CCc2ccccc2C1 | 38% | 34 | 15 | -6% | 24* | 57%
COc1ccc(C(=O)NNC(=O)C23CC4CC(CC(C4)C2)C3)c(OC)c1 | 10% | 41 | -29 | -7% | 21* | 18%
COc1ccc(N2CCN(C(=O)c3cc(C)oc3C)CC2)cc1 | 1% | -6 | 0 | 3% | -2 | 19%
O=C(Nc1ccc(Br)cc1)c1ccc(Cl)c(S(=O)(=O)N2CCCCCC2)c1 | . | . | -32 | . | . | .
O=C(NN=C1C2CC3CC(C2)CC1C3)c1ccccc1O | ? | 38 | 0 | -13% | 19* | -25%
O=C(O)CCCC(=O)Nc1cccc([N+](=O)[O-])c1 | 147% | -9 | ? | 7% | -8 | 50%
CCN(CC)CCn1c(SCC(=O)Nc2cccc(OC)c2)nc2c(sc3ccccc32)c1=O | ? | -4 | -37 | 1.8µM* | -6 | ?
COc1ccccc1-c1ccc2n(c1=O)C[C@@H]1[C@@H](CO)[C@H](C(=O)NCCCN(C)C)N(C(C)=O)[C@H]21 | . | . | 3 | . | . | .
O=C(Cc1cccc(F)c1)Nc1ccc2c(c1)CCC2 | 35% | 76* | -98* | -2% | 18* | 104%
CC1CCN(Cc2ccc(NC(=O)C3CCN(c4nnc(-n5cccc5)s4)CC3)cc2)CC1 | 7.4µM* | -1 | ? | -5% | -5 | 8%
CCOc1ccc(NC(=O)CSc2nc3c(c(=O)n2C)SC(C)C3)cc1 (stereo not drawn) | 13µM* | -5 | ? | ? | -3 | 7.4µM*
COc1ccccc1NC(=O)CSc1nnc2c3ccccc3n(C(C)C)c2n1 | . | . | -61* | . | . | .
N#CCC(=O)N/N=C\c1ccccc1OC/C=C/c1ccccc1 | 20% | 77* | 60 | -16% | 50* | 62%
Cc1c(Cl)c([N+](=O)[O-])nn1CC(=O)Nc1ccc2c(c1)OCO2 | 20% | -16 | -32 | 32% | -1 | -7%
O=c1c2sc(-c3ccccc3)cc2nc2n1CCCCC2 | 300% | 56* | ? | -13% | 53* | i
